The supplement of paper PMC7156485
± gives the standard deviation of the averaged measurements.

system: HCC1569; assay: cell number relative to DMSO (% of DMSO); higher = more cells (less growth inhibition / toxicity); settings: concentration: 10 µM; 24 h
Summary of the method: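 H1.0 nuclear intensity or cell number is stated as percent of the plate control, based on the median of replicates, and HCC1569 values were smoothed for positional effects. These came from HCC1569 and TDF cells treated with compounds at 10 µM for 24 h at 37 °C in triplicate, then fixed in 3.7% formaldehyde and stained with a rabbit anti-H1.0 antibody, an AlexaFluor 647 secondary and DAPI.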
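Note: TDF denotes transformed human dermal fibroblasts of mesenchymal origin.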

| SMILES | cell number |
| --- | --- |
| CCCCCC=CCC=CCC(O)C=CC=CCCCC(=O)O (configuration not stated) | 102 |
| CN(C)C1C(=O)C(C(N)=O)=C(O)C2(O)C(=O)C3=C(O)c4c(O)ccc(Cl)c4C(O)C3CC12.Cl (configuration not stated) [Demeclocycline hydrochloride] | 96.2 |
| CCCCc1oc2ccccc2c1C(=O)c1cc(I)c(OCCN(CC)CC)c(I)c1.Cl [Amiodarone.HCl] | 99.7 |
| Cl.Cl.N=C(N)c1ccc(N)cc1 [4-Aminobenzamidine dihydrochloride] | 99.9 |
| CCN(CC)C(=O)C(C#N)=Cc1cc(O)c(O)c([N+](=O)[O-])c1 [Entacapone] | 98.2 |
| CC1OC(OC2C(O)CC(OC3C(O)CC(OC4CCC5(C)C(CCC6C5CCC5(C)C(C7=CC(=O)OC7)CCC65O)C4)OC3C)OC2C)CC(O)C1O (configuration not stated) [Digitoxin] | 58.4 |
| C1CCN2CC3CC(CN4CCCCC34)C2C1.O.O.O.O.O.O=S(=O)(O)O (configuration not stated) | 103 |
| CCCCCCCCCCCC(CC1OC(=O)C1CCCCCC)OC(=O)C(CC(C)C)NC=O (configuration not stated) [Tetrahydrolipistatin] | 100 |
| CCCCCC(=O)CCC1C(O)CC(O)C1CC=CCCCC(=O)O (configuration not stated) [13,14-Dihydro-15-keto-prostaglandin F2a] | 99.9 |
| Cc1nc2sccn2c(=O)c1CCN1CCC(=C(c2ccccc2)c2ccc(F)cc2)CC1 [Diacylglycerol kinase inhibitor I] | 87.2 |
| Cc1oncc1C(=O)Nc1ccc(C(F)(F)F)cc1 [Leflunomide] | 103 ± 3.5 |
| COC(=O)Nc1nc2ccc(C(=O)c3ccccc3)cc2[nH]1 [Mebendazol] | 69.2 |
